Source: PubChem BioAssay (NCI)
This is part of a sample that, as a whole, favours compounds with a hit. Of some 83,000 tested, about 20% had one in any assay.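 Growth was measured after 48 h exposure to one concentration of compound in 96-well plates. Values under 10 count as active.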 A number with no mark means an inactive call. Calls of active or inactive are those of the source.

What follows are compounds tested on HL-60(TB) leukemia (assay: NCI-60 one-dose screen, 48 h (100 = growth as untreated, 0 = no growth, -100 = all killed)). Details: 10 µM unless noted.

SMILES | growth
CS(=O)(=O)c1ccc(-n2nc(-c3ccc(Br)cc3)c3ccccc3c2=O)cc1 | 93.3%
O=C(Nc1ccc(Nc2cc(Nc3ccccc3)ncn2)cc1)Nc1cc(C(F)(F)F)ccc1F | 106%
Cc1[nH]c(C(=O)Nc2ccc(C(=O)N3CCNCC3)cc2OC(C)C)c(Cl)c1Cl | 57.4%
CN(C)Cc1cccs1 | 104%
NC(N)=N/N=C\c1ccc(OCc2ccccc2)cc1 | 43.1%
C=C(C)[C@@H]1CC[C@]2(C(=O)NCCCN)CC[C@]3(C)[C@H](CC[C@@H]4[C@@]5(C)CC[C@H](O)C(C)(C)[C@@H]5CC[C@]43C)[C@@H]12 | 1.25% [100 µM] (active)
O=C1N=C(c2c(-c3[nH]c(=O)c4ccc(Br)cc4c3O)c(O)c3ccccc3c2O)C(=O)c2cc(Br)ccc21 | 45.6%
COc1c(C(C)=O)c(OCCCCOc2c(C(C)=O)c(OC)c3ccoc3c2OC)c(OC)c2occc12 | 57.4%
Nc1ccccc1-c1ccn[nH]1 | 95.6%
CCN(CCCOc1ccc2c(Nc3cc(CC(=O)Nc4cccc(F)c4)[nH]n3)ncnc2c1)CCOP(=O)(O)O | 34.9%
Cc1c(Cl)cccc1NCN1C(=O)c2ccccc2C1=O | 113%
N#C/C(=C\c1ccc(-c2ccc(Cl)c(Cl)c2)o1)c1nc(-c2ccco2)cs1 | 103%
CCCCCCCCCCCCCCCCCCOc1ccccc1CCCOP(=O)(O)OCC[N+](C)(C)C | 21.9%
CNS(=O)(=O)c1cccc(-c2ccc3c4c(n(C)c(=O)c3c2)-c2ccccc2C4=O)c1 | -4.99% (active)
COc1ccc(NC(=O)c2ccc3c(c2)nc(-c2ccc(Cl)cc2)n3-c2cc(C(C)(C)C)[nH]n2)cc1 | 96.8%
Cc1cc(Cl)ccc1Nc1nc(C(F)(F)F)ccc1C(=O)N/N=C/c1ccc(Cl)cc1 | -33.8% (active)
CNC(=O)c1cccc(Cn2nc(C)c(NC(=O)c3ccc(COc4ccc(C(F)(F)F)cc4C)cc3)c2C)n1 | 36.7%
FC(F)c1nc2ccccc2n1-c1nc(N2CCOCC2)nc(N2CCOCC2)n1 | 15.1%
S=C(SSC(=S)N1CCOCC1)N1CCOCC1 | 98%
COc1ccc(-c2ccc(-c3ccc(C(=N)N)s3)s2)cc1Cl | -41.8% (active)

SMILES | growth
Cc1cc2nc3c4ccc(Br)cc4n(CCN(C)C)c3nc2cc1C | 3.73% (active)
Cc1ccc(-c2c3c(N)nc(-c4ccncc4)nc3nc3c2c(C)nn3-c2ccccc2)cc1 | 97%
CC(CCC(=O)O)(NC(=O)c1ccc([N+](=O)[O-])cc1)C(=O)O (stereo not given) | 94.9%
C=CCn1c(SCC(=O)Nc2ccc(C(=O)/C=C/c3ccc(Cl)cc3)cc2)nnc1-c1cc(-c2ccccc2)nc2ccccc12 | 99.8%
O=C(CCNNC(=O)c1ccncc1)NCc1ccccc1 | 70.1%
c1ccc(-c2oc3ccccc3c2-c2ccccc2)cc1 | 48.5%
O=C(NCCCNc1cc(-c2cn(-c3ccccc3)nc2-c2cccc(O)c2)ccn1)c1cccc(O)c1 | 35.2%
COc1ccc(-c2nc(N=Nc3c(O)[nH]c4ccccc34)nc(N3CCOCC3)c2C#N)cc1 | 90.5%
C[C@@H]1C(=O)N(C[C@H](Cc2ccccc2)N(Cc2ccccc2)Cc2ccccc2)[C@]1(Cc1ccccc1)C(=O)OC(C)(C)C | 62.9%
CC(C)OC(=O)c1ccc2n1CCCc1cnc(Nc3ccccc3)nc1-2 | 79.1%
COc1ccc(NC(=O)c2sc3nc(C)c(C(O)c4ccccc4)cc3c2N)cc1 (stereo not given) | -51.9% (active)
CCCCCCCCNC(C)C(O)c1ccc(SC(C)C)cc1 (stereo not given) | -70.1% (active)
CCN(CC)CCCNC(=O)c1c2c(n3ccccc13)C(=O)c1ncccc1C2=O | -33.8% (active)
NC1=Nc2cc(OCCCCN3Cc4ccccc4C3)c(OCC3CC3)cc2C12CCCC2 | 20.2%
CC1(C)N=C(N)N=C(N)N1c1cc(Cl)ccc1Cl | 53.7%
COC(c1ccccc1)(c1ccccc1)c1ccccc1 | 111%
NS(=O)(=O)c1ccc(-n2ncc3c(=O)[nH]c(CN4CCN(c5cc6c(cc5F)c(=O)c(C(=O)O)cn6C5CC5)CC4)nc32)cc1 | 98%
COc1ccc(/C=C/C(=O)c2c(C)nc3ccccc3c2/C=C/c2ccccc2)cc1O | 49.1%
N#Cc1c(-c2ccc(F)cc2)cc(-c2cccc(Cl)c2)[nH]c1=O | 84.9%
COc1cccc2nc(Nc3cccc(NC(=O)c4ccc(N5CCN(C)CC5)c(C(F)(F)F)c4)c3)ccc12 | 37.6%
